A selection: hits, their analogues and other compounds. The true share with any hit is near 19%.
TDP1 block: blocks human tyrosyl-DNA phosphodiesterase 1; Q9NUW8; Potency, µM (doses to about 130 µM), without a hit: at the top dose activity change, negative = inhibition, most hits filed as inhibitors; 350,000 compounds, 0.28% hits; recombinant TDP1, AlphaScreen DNA substrate cleavage; further: potency means the concentration at half of the fitted maximal effect; nearly all actives have a fitted effect of over 40% in size
Target sequence (Q9NUW8 whole entry, looked up): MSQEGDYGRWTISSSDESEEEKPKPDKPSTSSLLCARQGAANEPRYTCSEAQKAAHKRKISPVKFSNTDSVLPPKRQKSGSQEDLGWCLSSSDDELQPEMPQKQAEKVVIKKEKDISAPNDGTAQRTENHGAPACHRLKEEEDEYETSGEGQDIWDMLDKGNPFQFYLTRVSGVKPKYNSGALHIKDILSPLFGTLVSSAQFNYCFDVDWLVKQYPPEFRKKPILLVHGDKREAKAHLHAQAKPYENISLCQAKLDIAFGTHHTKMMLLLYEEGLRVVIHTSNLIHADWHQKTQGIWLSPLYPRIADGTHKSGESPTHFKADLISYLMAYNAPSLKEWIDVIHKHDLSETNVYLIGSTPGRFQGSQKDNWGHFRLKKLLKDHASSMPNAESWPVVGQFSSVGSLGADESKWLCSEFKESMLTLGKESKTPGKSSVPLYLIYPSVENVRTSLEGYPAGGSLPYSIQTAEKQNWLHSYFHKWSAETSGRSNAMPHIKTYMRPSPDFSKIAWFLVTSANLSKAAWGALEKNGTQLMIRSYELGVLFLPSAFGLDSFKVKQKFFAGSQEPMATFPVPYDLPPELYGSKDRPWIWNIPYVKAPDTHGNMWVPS
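Here, a 5' biotin and 3' phosphotyrosine-FITC DNA oligonucleotide reports Tdp1 activity: intact substrate bridges AlphaScreen beads, while cleavage leaves a 3' phosphate and drops signal. All incubations at room temperature.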
TDP1 cell noCPT: qHTS for Inhibitors of human tyrosyl-DNA phosphodiesterase 1 (TDP1): qHTS in cells in absence of CPT. DT40 Tdp1-/- hTDP1 cells, no CPT, ATP luminescence, 48 h. Potency, µM (highest dose often 46.2 µM), inactives show at the top dose activity change, negative = growth inhibition, hits mostly inhibitors. 420,000 compounds, 15% hits; further: potency means the concentration at half of the fitted maximal effect; nearly all actives have a fitted effect of over 55% in size
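Seeded 400 DT40-hTDP1 cells/well (vehicle DMSO, no 20 nM CPT); pinned compounds; ≥48 hr at 37 °C; CellTiter-Glo luminescence as viability measure.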
ELG1 DNA repair: inhibitors of ELG1-dependent DNA repair in HEK293T cells; HEK293T ELG1-luciferase reporter, luminescence, 16 h; DNA damage induced by 5-fluorouridine; Potency, µM (doses to about 46.1 µM), inactives show at the highest dose activity change, negative = inhibition, actives largely listed as inhibitors; 330,000 compounds, 2.3% hits; AID 504467; further: potency means the concentration at half of the fitted maximal effect; nearly all actives have a fitted effect of over 55% in size
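Quantitative HTS, concentration-response format. 2,000 cells/well co-treated with 5-fluorouridine and compound, 16 hr in 5% CO2 at 37 °C; ONE-Glo luminescence read after 30 min.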
DT40 TDP1 CPT: growth inhibition of DT40 Tdp1-/-;hTDP1 cells with camptothecin (screen for TDP1 inhibitors) | AID 686979 | Potency, µM (titrated, usually from 46.2 µM), inactives show at the top dose activity change, negative = growth inhibition, most hits filed as inhibitors | 420,000 compounds, 12% hits | chicken DT40 Tdp1-/-;hTDP1 cells + 20 nM CPT, ATP luminescence, 48 h; further: potency means the concentration at half of the fitted maximal effect; nearly all actives have a fitted effect of over 55% in size
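Chicken DT40 Tdp1-/- cells stably complemented with human TDP1 were seeded at 400 cells/well in medium containing 20 nM camptothecin, exposed to pin-transferred compounds, and grown at 37 °C for at least 48 hr. Viability was read as ATP luminescence.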
IL1B secr inh: blocks inflammasome-driven IL-1 beta release; THP-1 LPS/ATP IL-1B secretion, AlphaLISA, 16 h; hits give low values; activity change, % at 57.5 µM; 360,000 compounds, 4.7% hits; AID 743279; in the data active means activity change below about -50%; inconclusive means mostly about -30% to -49%
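Secreted IL-1B measured by AlphaLISA bead assay after 16 h compound exposure of THP-1 cells; compounds (final up to 57.5 uM) added 1 h before LPS (250 ng/mL) and ATP (1.25 mM) stimulation; lower signal means less secretion.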
Giardia killer: kills Giardia lamblia | activity change, % at 7.66 µM, hits read low | Giardia lamblia trophozoite viability | 340,000 compounds, 0.15% hits | AID 540267; in the data active means activity change below about -80%; inconclusive means between about -30% and that limit;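 further: parasites exposed to compound for two days anaerobically before the ATP read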
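ATP-content bioluminescence gauges trophozoite survival. Cells (100/well) receive compound and incubate anaerobically for 48 hrs at 37 deg C; detection reagent follows for 15-30 min at room temperature.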
The depositor's hits bear a star; i = inactive; ? = inconclusive; / = no result shown; [ ] = remark or other dose. Unless noted, the call rests on the fitted dose curve; in most records, active means well fitted curve in the direction sought with a large enough effect; inconclusive means small, poorly fitted or top-dose-only effect, or another doubt; inactive means no such curve, though single readings can be large; an effect the other way counts as inactive or inconclusive. On the % scale 0 is the no-effect control and ±100 the full control effect.

SMILES	TDP1 block	TDP1 cell noCPT	ELG1 DNA repair	DT40 TDP1 CPT	IL1B secr inh	Giardia killer
O=C(NCc1ccco1)C(c1ccccc1)N(C(=O)Cc1cccs1)c1ccccc1F (centres undefined)	8%	26µM*	18µM*	?	?	25
CCCN(C(=O)CSc1nnc(-c2ccoc2C)n1N)C1CCS(=O)(=O)C1 (centres undefined)	-8%	-2%	0.65µM*	-6%	6	-17
COC(=O)C/C=C1\c2ccc3c(c2[C@@H](OC)[C@@H]1C)OCO3	3%	/	/	/	/	/
CCOC(=O)C1=NS(=O)(=O)NC(C)=C1	/	-9%	?	-11%	19	9
Cc1ccc(-c2cc(C(=O)NCC3CCCO3)c3ccccc3n2)cc1C (centres undefined)	-3%	5%	?	11%	1	-4
Cc1ccc(NC(=O)c2cccs2)cc1NC(=O)c1cccc(F)c1	/	?	6%	-11%	0	-14
O=C(C(=Cc1ccc(F)cc1)c1ccccc1)c1ccc(O)cc1	/	?	/	3%	?	-8
CCCC(c1nnnn1CS(=O)(=O)c1ccc(C)cc1)N1CCN(CC)CC1 (centres undefined)	-2%	-8%	0%	-26%	-18	-10
COc1ccc(CCNC(=O)C(=O)NCC(c2ccco2)S(=O)(=O)c2cccs2)cc1 (centres undefined)	3%	13µM*	/	13µM*	/	/
Cc1nc(-c2ccccc2)sc1-c1nc(-c2ccncc2)ncc1S(=O)(=O)c1ccccc1	6%	?	8%	?	-54*	-4
Cc1cccc(OCC(=O)Nc2ccccc2N2CCCCC2)c1	-2%	?	-15%	12µM*	7	-16
Cc1cc(C)c2nc3sc(C(=O)N4CCOCC4)c(N)c3cc2c1	/	0.21µM*	?	0.58µM*	61	-13
Cc1cc(C)c(N2CCN(S(=O)(=O)N3CCCCCC3)CC2)c(C)c1	-2%	18µM*	?	?	-2	-8
CC1CCCCC1NC(=O)NC(=O)CCl (centres undefined)	-4%	5.2µM*	21µM*	2.9µM*	-96*	-16
CC(C)C(N)c1csc(Nc2cc(Oc3ccccc3)ncn2)n1 (centres undefined)	/	?	/	?	-91*	/
CCCCc1ccc(NC(=O)Cn2cnc3c(oc4ccccc43)c2=O)cc1	8%	-16%	/	-1%	/	/
CC1=C(C(=O)OCc2ccccc2)C(c2cccs2)N2C(=O)CCSC2=N1 (centres undefined)	0%	-25%	-7%	0%	-56*	0
COc1ccc(-c2nc(CN3CCC(C(=O)NCCCN4CCN(c5ccccc5F)CC4)CC3)c(C)o2)cc1OC	10%	1.2µM*	/	?	/	/
Cc1cccc(-c2c(NC(=O)c3ccco3)oc3c(C)cccc3c2=O)c1	3%	26µM*	-18%	?	-9	37
CCCCn1c(N)c(N(CCOC)C(=O)COC(=O)C(C)Oc2ccc(Cl)cc2)c(=O)[nH]c1=O (centres undefined)	/	2%	9%	-29%	-13	-1
CCCNC(=O)c1cc(C2CCCCN2C(=O)c2ccc(C(C)C)cc2)on1 (centres undefined)	/	10µM*	/	21µM*	-9	/
C=CCn1c(SCC(=O)N2CC(=O)Nc3ccccc32)nc2scc(-c3cccs3)c2c1=O	5%	18µM*	?	?	-22	0
CCOc1ccc(NC(=O)c2cc3sc(Cl)cc3n2CC)cc1	6%	?	/	-29%	/	/
Oc1oc(-c2ccccc2)nc1/C=N/c1nccs1	4%	-1%	?	-24%	2	-12
Cc1onc(-c2ccccc2Cl)c1C(=O)Nc1ccc(S(=O)(=O)N2CCCC2)cc1	-1%	?	-12%	?	-16	-5
SMILES	TDP1 block	TDP1 cell noCPT	ELG1 DNA repair	DT40 TDP1 CPT	IL1B secr inh	Giardia killer
CCOc1ccc(-n2cc(-c3ccccc3)c3c(=O)[nH]cnc32)cc1	6%	?	-12%	-6%	-67*	1
COc1ccc(C(=O)Nc2ccccc2SCc2cc(=O)c3cccc(C)c3[nH]2)cc1	8%	?	/	-12%	/	/
CNc1nc(N2CCCN(C)CC2)nc2cc(OC)c(OC)cc12	/	11µM*	/	14µM*	/	/
CCOC(CNC(=O)Cc1c(C)nc2c(-c3ccccc3)c(C)nn2c1C)OCC	2%	?	0%	-29%	-9	11
CN(Cc1ccccc1)C(=O)c1ccc2c(c1)N(Cc1ccc(Cl)cc1)C(=O)c1ccccc1S2=O (centres undefined)	5%	16µM*	/	16µM*	/	/
CC(C)C[C@H]1CNC(=O)C(=O)N1C[C@@H]1CCCN1C[C@H](Cc1ccc(O)cc1)N1C[C@H](Cc2ccccc2)N(CC2CCCCCC2)C(=O)C1=O	/	?	/	?	-3	/
Cc1cccc(CCN2CCN=C2Nc2ccccc2)c1	-5%	-26%	13%	?	-23	-5
Cc1c(CCOC(=O)c2ccc([N+](=O)[O-])cc2)sc[n+]1CC(=O)c1ccccc1	7%	?	6%	-23%	-22	11
Cn1cc(Br)c(C(=O)Nc2sc3c(c2C(N)=O)CCCC3)n1	/	16µM*	?	?	-82*	10
Cc1c(C(=O)N2CCN(c3ccc(F)cc3)CC2)sc2nc3n(c(=O)c12)CCC3	3%	?	?	?	-18	31
Cc1nnc(NC(=O)CCSc2ccccc2)s1	3%	0%	0%	14%	18	-7
O=C(Nc1ccccc1N1CCN(c2ccc(F)cc2)CC1)c1ccccc1	-7%	18µM*	?	23µM*	?	-8
CCCC(=O)Nc1ccc(N2CCOCC2)cc1	0%	-1%	29%	-24%	5	14
CC(=O)Nc1ccc(CNc2nc(NC(C)C)nc3ccsc23)cc1	/	-24%	/	0%	-90*	/
CN(Cc1cccc(Cl)c1Cl)C(=O)c1ccccc1SCC(=O)N1CCCC1	/	13µM*	/	12µM*	-16	-10
COC(=O)c1cc(S(=O)(=O)N2CCN(c3ccc([N+](=O)[O-])cc3)CC2)c[nH]1	5%	?	16µM*	-42%	2	-29
COc1ccc(NC(C)=O)cc1NC(C)c1nc2sc(C)c(C)c2c(=O)[nH]1 (centres undefined)	2%	-4%	21µM*	7%	0	-6
